Data taken from PubChem BioAssay (NCATS).
Inconclusive results are not listed. Unmarked numbers belong to inactive results. Activity calls are given as the source filed them. Unless noted, calls come from the whole dose curve; as a rule, active = well fitted curve in the direction sought with a large enough effect; inconclusive = small, poorly fitted or top-dose-only effect, or another doubt; inactive = no such curve, though single readings can be large; an effect the other way counts as inactive or inconclusive.

Assay: qHTS assay for small molecule agonists of the antioxidant response element (ARE) signaling pathway measured by Nrf2-dependant transcriptional activity - cell viability counter screen (AID 720653; active = well fitted curve in the direction sought with a large enough effect in the repeat runs; an effect the other way counts as inactive or inconclusive)
Settings: ARE-bla HepG2 viability, CellTiter-Glo ATP luminescence, 16 h; hits give low values
Summary of the method: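 ARE-bla HepG2 cells treated with compounds for 16 h at 37C; this counter screen measures viability as intracellular ATP by CellTiter-Glo luminescence after 30 min at room temperature.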
% is set by controls: 0 for no effect and ±100 for the full control effect.

| Compound | max response [%] |
| --- | --- |
| Nc1ccccc1N | 1.96 |
| Cc1ccc(N)cc1O | -11.4 |
| CC(=O)O[C@@H]1CC(C)=C2[C@H]1[C@H](C)CC[C@H]2/C=C(\C)C(=O)O | -16.1 |
| CC(=O)O[C@H]1C(=O)[C@@]2(C)[C@H]([C@H](OC(=O)c3ccccc3)[C@]3(O)C[C@H](OC(=O)[C@H](O)[C@@H](NC(=O)c4ccccc4)c4ccccc4)C(C)=C1C3(C)C)[C@]1(OC(C)=O)CO[C@@H]1C[C@@H]2O | -7.37 |

Assay: qHTS assay for cell viability of HEK293 cells (AID 743288); note: nearly all actives have a fitted effect of over 50% in size
Settings: ATP luminescence (CellTiter-Glo), 18 h, hits give low values
Summary of the method: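 Viable-cell counts were inferred from luciferase-based ATP content in HEK293 cells seeded at 2,000/well, pre-incubated ≥5 h, then dosed with DMSO-solubilised compounds for 18 h at 37 C.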

| Compound | max response [%] |
| --- | --- |
| Cc1ccc(N)cc1O | 3.99 |
| CC(=O)O[C@@H]1CC(C)=C2[C@H]1[C@H](C)CC[C@H]2/C=C(\C)C(=O)O | -5.49 |
| CC(=O)O[C@H]1C(=O)[C@@]2(C)[C@H]([C@H](OC(=O)c3ccccc3)[C@]3(O)C[C@H](OC(=O)[C@H](O)[C@@H](NC(=O)c4ccccc4)c4ccccc4)C(C)=C1C3(C)C)[C@]1(OC(C)=O)CO[C@@H]1C[C@@H]2O | -10.4 |

Assay: qHTS assay for cell viability of the p53RE-bla HCT-116 cell line (AID 743292); note: nearly all actives have a fitted effect of over 55% in size
Settings: p53RE-bla HCT-116 viability, ATP luminescence, 16 h; series mostly up to 95 µM; activity change, negative = cytotoxicity: at the top concentration
Summary of the method: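 After plating at 4,000 cells per well and a 5 h rest at 37 C, HCT-116 cells carrying p53RE-bla received test chemicals in DMSO. Sixteen hours later at 37 C, CellTiter-Glo was added and luminescence recorded following 30 min at room temperature.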

| Compound | activity change, negative = cytotoxicity [%] |
| --- | --- |
| Nc1ccccc1N | 9.16 |
| Cc1ccc(N)cc1O | 0.259 |
| CC(=O)O[C@@H]1CC(C)=C2[C@H]1[C@H](C)CC[C@H]2/C=C(\C)C(=O)O | -1.2 |
| CC(=O)O[C@H]1C(=O)[C@@]2(C)[C@H]([C@H](OC(=O)c3ccccc3)[C@]3(O)C[C@H](OC(=O)[C@H](O)[C@@H](NC(=O)c4ccccc4)c4ccccc4)C(C)=C1C3(C)C)[C@]1(OC(C)=O)CO[C@@H]1C[C@@H]2O | 3.32 |

Assay: P-glycoprotein substrates identified in KB-8-5-11 adenocarcinoma cell line, qHTS therapeutic library screen (AID 1346987); note: nearly all actives have a fitted effect of over 65% in size; note: potency is the fitted concentration of half-maximal effect
Settings: KB-8-5-11 (P-gp overexpressing) viability, CellTiter-Glo, 72 h; series mostly up to 44.5 µM; activity change, negative = cytotoxicity: at the top concentration
Summary of the method: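 Compounds are pinned in dose-response onto KB-8-5-11 cells (500 cells/well, colchicine-free medium) and left 72 h at 37 degree C. CellTiter-Glo luminescence then yields AC50 values.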

| Compound | activity change, negative = cytotoxicity | Potency | outcome |
| --- | --- | --- | --- |
| CC(CCC1(O)OC2CC3C4CCC5CC(O[C@@H]6O[C@H](CO)[C@@H](O)[C@H](O)[C@H]6O[C@@H]6O[C@@H](C)[C@H](O)[C@@H](O)[C@H]6O)C(O)CC5(C)C4CCC3(C)C2C1C)CO[C@@H]1O[C@H](CO)[C@@H](O)[C@H](O)[C@H]1O (stereo partly drawn) | 1.44% [at 9.29 µM] |  |  |
| COc1ncc(Nc2ncc([C@H](C)N3CCN(S(C)(=O)=O)CC3)cc2-c2nc(C)nc(N)n2)cc1F |  | 9.2 µM (active) |  |
| COc1cc2oc(-c3ccc(O)cc3O)cc2c(OC)c1CC=C(C)C | -2.62% |  |  |
| Nc1ccccc1N | -26.4% [at 93.4 µM] |  |  |
| CC(C)C(CO)Nc1nc(Nc2cc(N)cc(Cl)c2)c2ncn(C(C)C)c2n1 (stereo not drawn) |  | 7.31 µM (active) |  |
| CC1=C(C(=O)O[C@@H]2O[C@H](COC3OCC(O)C(O)C3O)[C@@H](O)[C@H](O)[C@H]2O)C(C)(C)CCC1 (stereo partly drawn) | -17.3% [at 17.3 µM] |  |  |
| CO[C@@H](C)Cn1c(=O)n(C)c2cnc3ccc(-c4cncc(C(C)(C)O)c4)cc3c21 |  | 0.651 µM (active) |  |
| COCC1OC(OC(C)(C)C2CCC3(C)C=C(C4CCC5C4(C)CC(O)C4OC(C(C)(C)OC6OC(CO)C(O)C(O)C6NC(C)=O)CCC45C)CCC3O2)C(NC(C)=O)C(O)C1O (stereo not drawn) |  |  | inactive [at 9.29 µM] |
| CC1CCC2(OC1)OC1CC3C4CCC5C[C@@H](O[C@@H]6O[C@H](CO[C@@H]7OC[C@@H](O)[C@H](O)[C@H]7O)[C@H](O)[C@H](O)[C@H]6O)CC[C@]5(C)C4CC[C@]3(C)C1C2C (stereo partly drawn) |  |  | inactive [at 17.3 µM] |
| COc1c2c(cc3c1-c1c(cc4c(c1OC)OCO4)CC(C)C(C)C3)OCO2 (stereo not drawn) | -4.87% |  |  |
| C[C@@H]1CCC/C=C/[C@H]2CC(=O)C[C@@H]2[C@@H](O)/C=C/C(=O)O1 |  |  | inactive |
| CC[C@H](NC(=O)[C@H](CS(=O)(=O)CC1CC1)N[C@@H](c1ccc(F)cc1)C(F)(F)F)C(=O)C(=O)NC1CC1 | -17.1% |  |  |
| C=C1CCC2C(C)(C)C(O)CCC2(C)C1CCC(C)CCO (stereo not drawn) | -19.3% |  |  |
| C[C@H]1Oc2cc(cnc2N)-c2c(nn(C)c2C#N)CN(C)C(=O)c2ccc(F)cc21 | -54% |  |  |
| OCc1ccc(O[C@@H]2O[C@H](CO)[C@@H](O)[C@H](O)[C@H]2O)cc1 | 6.81% |  |  |
| C=C(C(=O)OC)C1C(O)CC2(C)C(=O)CCC(O)(CO)C2C1O (stereo not drawn) |  |  | inactive |
| CC(/C=C/C1=CC2=CC(=O)C(C)(O)C(O)C2=CO1)=C\C(C)CCO (stereo not drawn) | 7.59% |  |  |
| C/C=C/C(O)C1OC(=O)CC1Nc1ccc(C(=O)O)cc1 (stereo not drawn) | 8.63% |  |  |
| C=C1C(=O)O[C@@H]2C/C(C)=C\C(=O)/C=C(\C)[C@@H](OC(=O)/C(C)=C\C)[C@H](O)[C@@H]12 |  | 4.04 µM (active) |  |
| C[C@H](CCC(=O)O)[C@H]1CC[C@H]2[C@@H]3C[C@H](O)[C@@H]4C[C@H](O)CC[C@]4(C)[C@H]3CC[C@]12C | 1.66% |  |  |
| Cc1ccc(N)cc1O | -15.3% [at 93.4 µM] |  |  |
| Cc1cc(C)c(Nc2ccnc(Nc3ccc(C#N)cc3)n2)c(C)c1 |  | 9.2 µM (active) |  |
